{
  "source": "ChEMBL document CHEMBL3988442",
  "about": "“University of Dundee, Small-Polar-MMV Screening Library” (2021)",
  "test_system": "Trypanosoma brucei",
  "assay": "Trypanosoma brucei 72 hour study",
  "format": "functional, organism-based",
  "parameters": "scale not given: in the data most compounds retested in dose-response had high values",
  "note": "The campaign covered roughly 66,000 compounds. About 960 (1.5%) showed an effect of 50% or more. The list comes from a sample in which strong results are over-represented; it also holds similar structures and randomly drawn compounds.",
  "data": [
    {"smiles": "CC(C)COc1cncc(N(C)C2CCN(c3ncccn3)CC2)n1", "values": [
      {"measurement": "Percent Effect", "setting": "30.3 µM, […]", "result": 90.23, "unit": "%"}
    ]},
    {"smiles": "CC(C)COc1cncc(N2CCCN(c3ncccn3)CC2)n1", "values": [
      {"measurement": "Percent Effect", "setting": "30.3 µM, […]", "result": -75.77, "unit": "%"}
    ]},
    {"smiles": "CNC(=O)CN(C)c1cncc(OCC(C)C)n1", "values": [
      {"measurement": "Percent Effect", "setting": "30 µM, 30.03 µM", "result": -18.74, "unit": "%"}
    ]},
    {"smiles": "CN(C)CCOCc1nnc2n1CCN(Cc1cccs1)CC2.O=C(O)C(F)(F)F.O=C(O)C(F)(F)F", "values": [
      {"measurement": "Percent Effect", "setting": "30.3 µM, […]", "result": -17.71, "unit": "%"}
    ]},
    {"smiles": "Br.Cc1ccccc1OC1CCN(CC(=O)Nc2ccn(C)n2)CC1", "values": [
      {"measurement": "Percent Effect", "setting": "30.3 µM, […]", "result": 12.28, "unit": "%"}
    ]},
    {"smiles": "Cc1ccccc1N1CC2(CCN(S(=O)(=O)c3ccccc3)C2)CC1=O", "note": "(centres undefined)", "values": [
      {"measurement": "Percent Effect", "setting": "30.3 µM, […]", "result": 11.6, "unit": "%"}
    ]},
    {"smiles": "CCOc1cc(Cl)c(CN2CCC3(CCCNC3=O)C2)cc1OC", "note": "(centres undefined)", "values": [
      {"measurement": "Percent Effect", "setting": "30.3 µM, […]", "result": -16.79, "unit": "%"}
    ]},
    {"smiles": "CCOc1cc2c(cc1CN1CCC3(CCCNC3=O)C1)CCC2", "note": "(centres undefined)", "values": [
      {"measurement": "Percent Effect", "setting": "30.3 µM, […]", "result": 98.93, "unit": "%"}
    ]},
    {"smiles": "CCOc1cc2c(cc1CN1CCC3(CC1)CNC(=O)C3)CCC2", "values": [
      {"measurement": "Percent Effect", "setting": "30.3 µM, […]", "result": -17.68, "unit": "%"}
    ]},
    {"smiles": "O=C(N1CCCC1)N1CCC2(CCN(Cc3ccccn3)C2=O)C1.O=C(O)C(F)(F)F", "note": "(centres undefined)", "values": [
      {"measurement": "Percent Effect", "setting": "30 µM, 30.03 µM", "result": -20.49, "unit": "%"}
    ]},
    {"smiles": "CCN(CC)c1nc(Nc2cccc(C(C)O)c2)nc2ccccc12", "note": "(centres undefined)", "values": [
      {"measurement": "Percent Effect", "setting": "30 µM, 30.03 µM", "result": 78.38, "unit": "%"}
    ]},
    {"smiles": "CC(O)c1cccc(Nc2nc(NCCO)c3ccccc3n2)c1", "note": "(centres undefined)", "values": [
      {"measurement": "Percent Effect", "setting": "30 µM, 30.03 µM", "result": 5.503, "unit": "%"}
    ]},
    {"smiles": "CCN(CC)c1nc(Nc2cccc(C(=O)O)c2)nc2ccccc12", "values": [
      {"measurement": "Percent Effect", "setting": "30 µM, 30.03 µM", "result": -36.54, "unit": "%"}
    ]},
    {"smiles": "O=C(O)C(F)(F)F.O=C1NC2(CCN(C(=O)N3CCOCC3)CC2)CC1c1cccnc1", "note": "(centres undefined)", "values": [
      {"measurement": "Percent Effect", "setting": "30 µM, 30.03 µM", "result": -17.56, "unit": "%"}
    ]},
    {"smiles": "CN1CCOC(CNCc2coc(-c3ccccc3)n2)C1", "note": "(centres undefined)", "values": [
      {"measurement": "Percent Effect", "setting": "30 µM, 30.03 µM", "result": -39, "unit": "%"}
    ]},
    {"smiles": "CN1CCOC(CNCc2coc(-c3cccc(F)c3)n2)C1", "note": "(centres undefined)", "values": [
      {"measurement": "Percent Effect", "setting": "30.3 µM, […]", "result": 41.18, "unit": "%"},
      {"measurement": "Percent Effect", "setting": "10 mM, 10 mM as filed; unlikely as a test dose", "result": -36.07, "unit": "%"}
    ]},
    {"smiles": "CN(C)CC1CN(Cc2coc(-c3ccc(Cl)cc3)n2)CCO1", "note": "(centres undefined)", "values": [
      {"measurement": "Percent Effect", "setting": "10 µM", "result": -46.52, "unit": "%"},
      {"measurement": "Percent Effect", "setting": "30.3 µM, […]", "result": 62.36, "unit": "%"}
    ]},
    {"smiles": "CN1CCOC(CNCc2c(Cl)nc3ccccn23)C1", "note": "(centres undefined)", "values": [
      {"measurement": "Percent Effect", "setting": "30 µM, 30.03 µM", "result": -12.37, "unit": "%"}
    ]},
    {"smiles": "CN(C)CC1CN(Cc2coc(-c3ccccc3Cl)n2)CCO1", "note": "(centres undefined)", "values": [
      {"measurement": "Percent Effect", "setting": "30 µM, 30.03 µM", "result": -2.77, "unit": "%"}
    ]},
    {"smiles": "Cc1ccc(-c2nc(CNCC3CN(C)CCO3)co2)cc1", "note": "(centres undefined)", "values": [
      {"measurement": "Percent Effect", "setting": "30.3 µM, […]", "result": 93.13, "unit": "%"},
      {"measurement": "Percent Effect", "setting": "10 mM, 10 mM as filed; unlikely as a test dose", "result": -9.822, "unit": "%"}
    ]},
    {"smiles": "CN(C)CC1CN(Cc2coc(-c3ccccc3)n2)CCO1", "note": "(centres undefined)", "values": [
      {"measurement": "Percent Effect", "setting": "10 µM", "result": -12.24, "unit": "%"},
      {"measurement": "Percent Effect", "setting": "30.3 µM, […]", "result": 1.121, "unit": "%"}
    ]},
    {"smiles": "Cc1ccc(-c2nc(CN3CCOC(CN(C)C)C3)co2)cc1", "note": "(centres undefined)", "values": [
      {"measurement": "Percent Effect", "setting": "10 µM", "result": 5.738, "unit": "%"},
      {"measurement": "Percent Effect", "setting": "30.3 µM, […]", "result": -1.882, "unit": "%"}
    ]},
    {"smiles": "CN1CCOC(CNC(=O)Cc2coc(-c3ccccc3)n2)C1", "note": "(centres undefined)", "values": [
      {"measurement": "Percent Effect", "setting": "30.3 µM, […]", "result": -0.1289, "unit": "%"},
      {"measurement": "Percent Effect", "setting": "10 mM, 10 mM as filed; unlikely as a test dose", "result": -18.77, "unit": "%"}
    ]},
    {"smiles": "CN1CCOC(CNCc2coc(-c3cccc(Cl)c3)n2)C1", "note": "(centres undefined)", "values": [
      {"measurement": "Percent Effect", "setting": "30.3 µM, […]", "result": 98.76, "unit": "%"},
      {"measurement": "Percent Effect", "setting": "10 mM, 10 mM as filed; unlikely as a test dose", "result": -110.4, "unit": "%"}
    ]},
    {"smiles": "CN1CCOC(CNCc2coc(-c3ccccc3Cl)n2)C1", "note": "(centres undefined)", "values": [
      {"measurement": "Percent Effect", "setting": "30.3 µM, […]", "result": 54.4, "unit": "%"},
      {"measurement": "Percent Effect", "setting": "10 mM, 10 mM as filed; unlikely as a test dose", "result": -73.24, "unit": "%"}
    ]},
    {"smiles": "CN1CCOC(CNCc2coc(-c3cccs3)n2)C1", "note": "(centres undefined)", "values": [
      {"measurement": "Percent Effect", "setting": "30 µM, 30.03 µM", "result": -23.33, "unit": "%"}
    ]},
    {"smiles": "CCCS(=O)(=O)N1C[C@H]2C[C@H](C(=O)N3CCOCC3)[C@@H](C1)O2", "values": [
      {"measurement": "Percent Effect", "setting": "30.3 µM, […]", "result": -5.473, "unit": "%"}
    ]},
    {"smiles": "CN(C)CCOCc1nnc2n1CCN(Cc1ccc(F)cc1)CC2.O=C(O)C(F)(F)F.O=C(O)C(F)(F)F", "values": [
      {"measurement": "Percent Effect", "setting": "30.3 µM, […]", "result": -11.21, "unit": "%"}
    ]},
    {"smiles": "O=C(O)C(F)(F)F.O=C(c1ccco1)N1C[C@H]2CCCN(Cc3ccoc3)[C@H]2C1", "values": [
      {"measurement": "Percent Effect", "setting": "30 µM, 30.03 µM", "result": -0.7502, "unit": "%"}
    ]},
    {"smiles": "CC1c2ncc(Cn3cncn3)n2CCN1CC1CCOCC1.O=C(O)C(F)(F)F", "note": "(centres undefined)", "values": [
      {"measurement": "Percent Effect", "setting": "30.3 µM, […]", "result": -11, "unit": "%"}
    ]},
    {"smiles": "Fc1cccnc1N1CCOCC2(CCCN(c3nncs3)C2)C1.O=C(O)C(F)(F)F", "note": "(centres undefined)", "values": [
      {"measurement": "Percent Effect", "setting": "30 µM, 30.03 µM", "result": 36.62, "unit": "%"}
    ]},
    {"smiles": "CCN(CC)C(=O)CN1CCc2c(nc(C3CCNCC3)nc2NC)C1.Cl", "values": [
      {"measurement": "Percent Effect", "setting": "30.3 µM, […]", "result": -24.06, "unit": "%"}
    ]},
    {"smiles": "CCn1cc(N2Cc3nc(N4CCC(C)CC4)ncc3C2=O)cn1", "values": [
      {"measurement": "Percent Effect", "setting": "30.3 µM, […]", "result": -21.22, "unit": "%"}
    ]},
    {"smiles": "CN1CCOC(CNCc2nc(-c3ccoc3)no2)C1", "note": "(centres undefined)", "values": [
      {"measurement": "Percent Effect", "setting": "30 µM, 30.03 µM", "result": -7.602, "unit": "%"}
    ]},
    {"smiles": "Cc1ccc(-c2nc(CNCC3CN(C)CCO3)co2)c(C)c1", "note": "(centres undefined)", "values": [
      {"measurement": "Percent Effect", "setting": "30.3 µM, […]", "result": 99.99, "unit": "%"},
      {"measurement": "Percent Effect", "setting": "10 mM, 10 mM as filed; unlikely as a test dose", "result": 61.89, "unit": "%"}
    ]},
    {"smiles": "CN1CCOC(CNCc2csc(C3CCCC3)n2)C1", "note": "(centres undefined)", "values": [
      {"measurement": "Percent Effect", "setting": "10 µM", "result": -49.15, "unit": "%"}
    ]},
    {"smiles": "Cc1ccc(-c2nc(CNCC3CN(C)CCO3)cs2)o1", "note": "(centres undefined)", "values": [
      {"measurement": "Percent Effect", "setting": "30.3 µM, […]", "result": 4.391, "unit": "%"}
    ]},
    {"smiles": "CN1CCOC(CNCc2coc(-c3ccc(Cl)cc3)n2)C1", "note": "(centres undefined)", "values": [
      {"measurement": "Percent Effect", "setting": "30.3 µM, […]", "result": 99.53, "unit": "%"},
      {"measurement": "Percent Effect", "setting": "10 mM, 10 mM as filed; unlikely as a test dose", "result": 19.14, "unit": "%"}
    ]},
    {"smiles": "Cc1ccc(-c2nc(CNC3CCc4ncnn4C3)co2)c(C)c1", "note": "(centres undefined)", "values": [
      {"measurement": "Percent Effect", "setting": "30 µM, 30.03 µM", "result": 30.05, "unit": "%"}
    ]}
  ]
}
